Here are results for 32 compounds from PubChem BioAssay (NCATS).

Molecules are shown by their SMILES. Activity calls are given as the source filed them. Calls follow the shape of the dose curve; as a rule, active = well fitted inhibition curve with a large enough effect; inconclusive = small, poorly fitted or top-dose-only effect; inactive = flat fitted curve, though single readings scatter.

The target in this test is Luciferin 4-monooxygenase (Photinus pyralis) (UniProt P08659). Briefly: Primary firefly luciferase (FLuc) qHTS assay for identification of artifact compounds. (AID 1845220). Also: nearly all actives have a fitted effect of over 60% in size.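 As to activity change, negative = inhibition: plate controls were DMSO vehicle for no effect and no enzyme for full effect.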 The conditions noted are these: purified firefly luciferase, luminescence, 5 min; series mostly up to 54.1 µM; activity change, negative = inhibition: at the top concentration. In outline: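 Reaction readout was CCD-imaged luminescence, taken 5 min after adding 10 nM purified firefly enzyme to compound-treated wells holding 10 uM luciferin and ATP in pH 7.6 buffer.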
In general terms: In qHTS, concentration-response curves come from the screen itself.
With `CC(C)[C@@H](CN1CC[C@@](C)(c2cccc(O)c2)[C@@H](C)C1)NC(=O)[C@H]1Cc2ccc(O)cc2CN1`, the call was inactive.

As for `CCCN1CCO[C@H]2c3cc(O)ccc3OC[C@@H]21`, the compound was classed as inactive.

With `Cc1cn(C[C@H](N)C(=O)O)c(=O)n(Cc2cc(-c3ccccc3)sc2C(=O)O)c1=O`, the “activity change, negative = inhibition” value was 0.0772% (inactive).

Turning to `COc1cc(C)[nH]c(=O)c1CNC(=O)c1c(C)n([C@H](C)C2CCOCC2)c2ccccc12`, the “activity change, negative = inhibition” value is 0.352% (inactive).

For the compound `CCCCCCn1c(=O)c(C(=O)Nc2ccc(C(=O)OCCC)cc2)c(O)c2ccccc21`, the activity change, negative = inhibition is 0.207% [at 11.6 µM] (inactive).

On to `CC1C/C=C/C(O)C(O)CC/C=C/c2cc(O)cc(O)c2C(=O)O1` (configuration not stated), for which the result was inactive.

As to `C=C[C@H]1[C@H](O[C@@H]2O[C@H](CO)[C@@H](O)[C@H](O)[C@H]2O)OC=C2C(=O)OCC[C@H]21`, the outcome was inactive.

Take `CCOc1ccccc1-n1c(C(C)N2CCN(C(=O)COc3ccc(Cl)cc3)CC2)nc2ccccc2c1=O` (configuration not stated): the compound was called inactive.

Turning to `COC(=O)C1(C)CCC(=O)C2(C)c3c(O)cc(C(C)C)cc3C(O)C(OC(C)=O)C12` (configuration not stated), the “activity change, negative = inhibition” value was -0.139% [at 25.7 µM] (inactive).

As for `COC1=CC(=O)O[C@@H](/C=C/c2ccccc2)C1`, the “activity change, negative = inhibition” value is 1.97% (inactive).

Turning to `C/C=C(\C)C(=O)OC1CC2C(C)(C)OC(=O)CC(OC(C)=O)C2(C)C2CC(OC(=O)C(C)C)C3(C)C(c4ccoc4)CC4OC43C12C` (configuration not stated), the “outcome” value was “inactive [at 25.7 µM]”.

Take `CN1[C@H]2C[C@H](OC(=O)[C@H](CO)c3ccccc3)C[C@@H]1[C@@H](O)C2`: the call was inactive.

Take `COC1CC(OC2CCC3(C)C(CCC4C3CCC3(C)C(C5=CC(=O)OC5)C(OC(C)=O)CC43O)C2)OC(C)C1OC1OC(CO)C(O)C(O)C1O` (configuration not stated): the “activity change, negative = inhibition” value was 2.85% [at 25.7 µM] (inactive).

In the case of `C=C(C)[C@H]1O[C@H]2CC[C@@]3(C)[C@@](O)(CC[C@H]4[C@@H]5OC(C)(C)[C@H]6C[C@@H]7C(=C)Cc8c(Cl)cc9[nH]c(c5c9c8[C@@]76O)[C@@]43C)[C@]23O[C@@H]3[C@H]1O`, the “outcome” value is “inactive [at 25.7 µM]”.

For the compound `CN1[C@@H]2CC[C@H]1CC(OC(=O)C1C=Nc3ccccc31)C2` (some centres not stated), the “activity change, negative = inhibition” value is 1.68% (inactive).

With `C[C@@]1(C(=O)O)CC[C@]2(C)CC[C@]3(C)C4=CC(=O)c5cc(O)c(O)cc5[C@]4(C)CC[C@@]3(C)[C@@H]2C1`, the “outcome” value is “inactive [at 25.7 µM]”.

Consider `CN1C(=O)c2ccccc2NC(=O)C1Cc1ccccc1` (configuration not stated), for which the “activity change, negative = inhibition” value was 2.01% (inactive).

In the case of `C[C@H]1O[C@@H](O[C@H]2C[C@@H](O)[C@]3(CO)C4C(CC[C@]3(O)C2)[C@@]2(O)CC[C@H](C3=CC(=O)OC3)[C@@]2(C)C[C@H]4O)[C@@H](O)[C@@H](O)[C@H]1O` (some centres not stated), the “activity change, negative = inhibition” value is 1.12% [at 25.7 µM] (inactive).

Consider `CC(=O)OC1CC(O)C2(C)C(CC(OC(C)=O)C3(C)C2CCC2(C)C(c4ccoc4)C(=O)C4OC423)C1(C)C` (configuration not stated), for which the “activity change, negative = inhibition” value is 3.41% [at 25.7 µM] (inactive).

Take `CC(=O)O[C@H]1C[C@@H](OC(C)=O)C(C)(C)C2C[C@@H](O)[C@]3(C)C(CC[C@@]4(C)[C@H](C5=CC(=O)OC5O)C[C@H]5O[C@]543)[C@]21C` (some centres not stated): the “activity change, negative = inhibition” value is 1.47% [at 25.7 µM] (inactive).

Regarding `CCCCCOc1cc2c(cc1-c1cc(/C=C/C(=O)O)ccc1O)C(C)(C)CCC2(C)C`, the call was inactive.

As to `COC(=O)[C@@]12C(=O)C(C)C(=O)[C@]1(C)C(C)=C[C@H]1[C@]3(C=O)CC[C@H](OC(C)=O)C(C)(C)[C@H]3CC[C@@]12C` (some centres not stated), the “activity change, negative = inhibition” value is 3.06% [at 25.7 µM] (inactive).

With `O=C(N1CCOCC1)N1CCN(c2ccc(Cl)cc2)CC1`, the result was inactive.

In the case of `CCc1[nH]c2ccc(OC)cc2c1CCN(C)C`, the “activity change, negative = inhibition” value was -0.124% (inactive).

Turning to `CC(C)(C)c1cc(C(C)(C)C)c2c(c1)C(O)(C(F)(F)F)C(=O)O2` (configuration not stated), the compound was classed as inactive.

`CCC1NC(=O)C2C(Cl)C(Cl)CN2C(=O)C(C(C)O)NC(=O)CC(c2ccccc2)NC(=O)C(CO)NC1=O` (configuration not stated): the “activity change, negative = inhibition” value was 0.158% [at 25.7 µM] (inactive).

With `N#CC(OC1OC(COC2OC(CO)C(O)C(O)C2O)C(O)C(O)C1O)c1ccccc1` (configuration not stated), the “activity change, negative = inhibition” value is 0.0532% [at 25.7 µM] (inactive).

Consider `COCC1OC(=O)c2coc3c2C1(C)C1=C(C3=O)C2CCC(=O)C2(C)CC1O` (configuration not stated), for which the compound was called inactive.

As for `CC(CCc1ccc(O)cc1)O[C@@H]1O[C@H](CO[C@H]2OC[C@](O)(CO)[C@H]2O)[C@@H](O)[C@H](O)[C@H]1O` (some centres not stated), the “outcome” value is “inactive [at 25.7 µM]”.

`CC1=C2C(=O)C3[C@@H](CC=C4C[C@@H](O)CC[C@@]43C)[C@@H]2CC[C@]12O[C@@H]1C[C@H](C)CN[C@H]1[C@H]2C` (some centres not stated): the “activity change, negative = inhibition” value was 1.17% [at 25.7 µM] (inactive).

On to `CCN1CC2(COC)C3[C@@H](OC)C4C1C3(C1C[C@]3(O)[C@H](OC(=O)c5ccccc5)C1[C@]4(OC(C)=O)[C@@H](O)[C@@H]3OC)[C@H](OC)C[C@H]2O` (some centres not stated), for which the “activity change, negative = inhibition” value is 2.26% (inactive).

For the compound `COC1C(O)C(C)OC(OC2C(CO)O[C@@H](O[C@@H]3CC4CCC5C(CC[C@]6(C)[C@@H](C7=CC(=O)OC7)CC[C@]56O)[C@@]4(C)[C@H](O)C3)C(O)C2O)C1O` (some centres not stated), the “activity change, negative = inhibition” value is 4.82% [at 25.7 µM] (inactive).
